# From PubChem BioAssay
# Sampled rows, rich in hits. Any-hit rate of the full collection: about 7.5%.
# KinaseGlo FLuc: blocks Kinase-Glo luciferase, a counter-screen artifact; Kinase-Glo luciferase, ATP luminescence, 8 min; Q27757; Potency, µM (top dose mostly 38.3 µM), actives largely listed as inhibitors; hit rate 0.28% among 200,000; note: nearly all actives have a fitted effect of over 60% in size
#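 Light output from Kinase-Glo luciferase with luciferin and 10 uM ATP in 50 mM imidazole pH 7.2, KCl, MgCl2, Tween 20, BSA; compound pin-delivered, 8-min ambient incubation, then luminescence read.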
# SMN2 splice enh: SMN2 splice variant enhancement; HEK293 SMN2-luciferase splicing reporter, luminescence, 30-36 h; Potency, µM (highest dose often 46.1 µM), most hits filed as activators; hit rate 2.8% among 210,000; note: nearly all actives have a fitted effect of over 55% in size
#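 HEK293 cells carry an SMN2 […]–luciferase reporter in which exon 7 inclusion puts luciferase in frame. Cells were plated 10-12 h before compound addition, then incubated 30-36 h at 37C. ONE-Glo luminescence was read; sodium butyrate at 4.5 mM final served as control.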
# ELG1 genotox: inducers of genotoxicity in HEK293T ELG1-luciferase cells. HEK293T ELG1-luciferase reporter, luminescence, 16 h. Potency, µM (top dose mostly 46 µM), most hits filed as activators. hit rate 1.3% among 330,000; note: nearly all actives have a fitted effect of over 60% in size
#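 Step 1: seed 2,000 HEK293T ELG1-luciferase cells per well. Step 2: add compound or DMSO, incubate 16 hr at 37 °C. Step 3: ONE-Glo, 30 min at room temperature, read luminescence.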
# NPC1 prom act: NPC1 promoter activation. Huh7 NPC1 promoter luciferase reporter, 24 h. Potency, µM (series often up to 9.22 µM), most hits filed as activators. hit rate 2.4% among 320,000. AID 485313; note: nearly all actives have a fitted effect of over 60% in size
#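 Stably transfected Huh7 (NPC1 promoter→luciferase), 1500 cells/well in Opti-MEM + 10% FBS, 2 h settle, then compound 24 h at 37 °C. Luminescence after 10 min with Amplite reagent.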
# Rab9 promoter act: activators of Rab9 promoter. Huh7 Rab9 promoter-luciferase reporter, luminescence, 24 h. Potency, µM (top dose mostly 9.22 µM), hits mostly activators. hit rate 2.8% among 320,000. AID 485297; note: nearly all actives have a fitted effect of over 60% in size
#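 Promoter activation is measured as luciferase luminescence in Huh7 cells stably transfected with a Rab9 promoter–luciferase construct, following 24 h compound exposure at 37 °C and 10 min reagent incubation at ambient temperature.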
# FLuc counter: counter-screen for miR-21 project: firefly luciferase inhibitors or activators; P08659; purified FLuc, Km substrates, luminescence inhibition; Potency, µM (top dose mostly 57.5 µM), most hits filed as inhibitors; hit rate 6.9% among 360,000; note: nearly all actives have a fitted effect of over 55% in size
# Target sequence (P08659 whole entry, looked up): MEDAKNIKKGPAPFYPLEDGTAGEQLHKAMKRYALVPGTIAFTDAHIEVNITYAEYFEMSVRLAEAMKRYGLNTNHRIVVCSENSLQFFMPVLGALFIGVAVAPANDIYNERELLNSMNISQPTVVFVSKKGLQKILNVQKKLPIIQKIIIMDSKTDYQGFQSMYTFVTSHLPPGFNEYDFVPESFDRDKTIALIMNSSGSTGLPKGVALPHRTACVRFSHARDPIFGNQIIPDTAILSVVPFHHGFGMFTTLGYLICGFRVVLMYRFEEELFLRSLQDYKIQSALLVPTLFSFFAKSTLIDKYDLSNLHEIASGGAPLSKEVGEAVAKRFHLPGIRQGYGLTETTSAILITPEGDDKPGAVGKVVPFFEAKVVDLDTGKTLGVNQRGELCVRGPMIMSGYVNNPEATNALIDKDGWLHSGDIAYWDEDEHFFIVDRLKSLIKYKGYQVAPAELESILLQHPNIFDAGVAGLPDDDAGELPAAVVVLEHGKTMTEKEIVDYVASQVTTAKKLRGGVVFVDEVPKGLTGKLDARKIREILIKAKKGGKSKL
#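 Purified P. pyralis luciferase (10nM final) with 10uM D-luciferin and 10uM ATP (Km levels) in 50mM Tris acetate pH 7.5, 10mM Mg acetate, 0.01% Tween-20, 0.05% BSA; qHTS 6-point titration, ~60 µM downward; luminescence read.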
# Hits are given with their value; 0 = inactive; ? = inconclusive; - = no result shown. Calls come from the whole dose curve; as a rule, active = well fitted curve in the direction sought with a large enough effect; inconclusive = small, poorly fitted or top-dose-only effect, or another doubt; inactive = no such curve, though single readings can be large; an effect the other way counts as inactive or inconclusive.
SMILES,KinaseGlo FLuc,SMN2 splice enh,ELG1 genotox,NPC1 prom act,Rab9 promoter act,FLuc counter
Cc1c(NC(=O)C(C)(C)Oc2ccc(Cl)cc2)cccc1-c1nc2ccccc2o1,-,0,-,-,-,?
CCN(CC)C(=O)Cn1cc(C(=O)C(=O)NCCCN2CCOCC2)c2ccccc21,-,-,0,0,0,0
COc1cccc(NC(=O)CSc2nc3cc(OC)c(OC)cc3c3nc(-c4ccccc4)nn23)c1,-,0,-,-,-,0
Cc1ccc(C(=O)Nc2nnc(S(=O)(=O)N3CCOCC3)s2)cc1,-,-,0,0,?,0
COc1cc(OC)c(NC(=O)Cn2c(=O)cc(C)c3c(C)nn(-c4ccc(C)cc4)c32)cc1Cl,-,-,-,-,-,0
O=C(Nc1ccc2c(c1)CCC2)c1ccccc1,0,2µM,2.6µM,1.3µM,0.5µM,1.1µM
O=C(Nc1ccc2oc(-c3cccnc3)nc2c1)c1ccc2c(c1)OCCO2,0,-,?,0,0,2.4µM
CC(C)N(C(=O)c1nn(C)c2c1CSc1ccccc1-2)C1CCCCC1,-,-,0,0,0,0
CCc1ccc(Nc2n[n+](-c3ccccc3)c(/C=C/c3ccccc3)s2)cc1,-,-,0,0,0,12µM
Cc1cccc(CSc2cn(CC(=O)N3CCOCC3)c3ccccc23)c1,0,?,?,?,?,15µM
COc1ccc(N(C(=O)c2cccnc2)S(=O)(=O)c2ccc(Cl)cc2)cc1,-,-,0,0,0,0
N/C(=N\OC(=O)/C=C/c1ccccc1Cl)c1ccccn1,?,?,?,0.5µM,0.28µM,0.6µM
CCOc1ccc2nc(SCC(=O)NC3CC3)sc2c1,-,-,0,?,?,0
O=C(/C=C/c1ccc(-c2ccccc2[N+](=O)[O-])o1)c1ccc(Br)cc1,0,0,0,0,0,?
S=c1[nH]c(-c2ccccc2)cn1/N=C/c1ccc(Br)cc1,0,-,0,0,?,?
Cc1ccc(N=Cc2c(O)c3ccccc3n(C)c2=O)cc1,-,-,0,0,0,0.43µM
CN(C)/C=C/c1onc(-c2ccccc2Cl)c1C#N,0,0,?,?,?,24µM
COc1ccc(/C=C2\CC/C(=C\c3ccc(OC)c(OC)c3)C2=O)cc1OC,0,0,0,0,0,1.2µM
COc1ccccc1NC(=O)COC(=O)c1ccc(S(=O)(=O)NCc2ccco2)cc1,0,0,0,0,0,12µM
Cc1ccc(-n2c(N)c(C(=O)Nc3ccccc3F)sc2=S)cc1C,0,0,0,0,0,0
O=C(Cc1ccc(Br)cc1)NC1CCSC1=O (stereo not drawn),0,0,0,0,0,0
N/C(=N\OC(=O)C(c1ccccc1)c1ccccc1)c1cccnc1,0,0,0,0,0,0
CCOc1ccccc1NCc1cc(=O)oc2cc(C)ccc12,-,-,0,0,0,?
CCCCCOc1ccc(Cn2c(=O)oc3ccccc32)cc1,-,0,-,-,-,0
COc1cc(Cl)ccc1OCc1cc(C(=O)NCCCN2CCCC2=O)no1,-,-,0,0,0,21µM
SMILES,KinaseGlo FLuc,SMN2 splice enh,ELG1 genotox,NPC1 prom act,Rab9 promoter act,FLuc counter
C/C(=N/Nc1ncc(Br)cn1)c1ccc(Br)cc1,-,-,0,0,0,0
Cc1cc2nc(SC(C)C(=O)O)[nH]c2cc1C (stereo not drawn),0,0,0,0,0,21µM
Cc1ccc(-c2csc(NC(=O)c3ccc(F)cc3)c2C(=O)O)cc1,-,-,0,?,4µM,12µM
O=C(Nc1nccs1)c1cc2c(s1)CCCCC2,7.08µM,0,-,1µM,0.794µM,0.0849µM
COc1cccc(C2N=C(c3ccccc3C)NO2)c1OC (stereo not drawn),-,-,?,0,0,9.5µM
COc1ccc2cc(C(N)=O)/c(=N\NC(=O)c3ccccc3)oc2c1,-,-,?,0.89µM,0.71µM,11µM
Nc1c(-c2ccccc2)cnc2ncnn12,0,0,0,0,0,0
O=C1c2ccccc2NC(c2ccc(-c3ccc(F)cc3)o2)N1O (stereo not drawn),-,-,?,2.8µM,0,?
CC(=O)c1c(C)[nH]c(C(=O)Nc2ccc(S(=O)(=O)N(C)C)cc2)c1C,-,-,0,0,0,0
